The supplement of paper PMC7411054
Where a name gives a salt, the structure may show the parent alone.

Tests used:
Experiment in all cases: lowest phenotypically active concentration; higher = less potent
Details in all cases: treatment time: 24 h
A549-TUBA1B-RELA = test system: A549-TUBA1B-RELA
Outline: (§1)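 Phenotypic activity depended on meeting both a deviation and a reproducibility criterion. The fifteen gene-edited A549, HepG2 and WPMY1 reporter lines were treated at 0.3, 1, 3 or 9 µM for 24 h, four wells each, then imaged live with features normalised to solvent control wells. Deviation required ≥3 of 4 wells past the 95th percentile of control Euclidean distances, and reproducibility a median replicate Pearson correlation above the 95th percentile of non-replicates.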

HepG2-CANX-COX4 = test system: HepG2-CANX-COX4
Outline: as §1

HepG2-GM130-SQSTM1 = test system: HepG2-GM130-SQSTM1
Outline: as §1

HepG2-TP53BP1-CLTA = test system: HepG2-TP53BP1-CLTA
Outline: as §1

HepG2-TUBA1B-RELA = test system: HepG2-TUBA1B-RELA
Outline: as §1

WPMY1-ACTB-RAB5A = test system: WPMY1-ACTB-RAB5A
Outline: as §1

WPMY1-CANX-COX4 = test system: WPMY1-CANX-COX4
Outline: as §1

WPMY1-GM130-SQSTM1 = test system: WPMY1-GM130-SQSTM1
Outline: as §1

WPMY1-TP53BP1-CLTA = test system: WPMY1-TP53BP1-CLTA
Outline: as §1

WPMY1-TUBA1B-RELA = test system: WPMY1-TUBA1B-RELA
Outline: as §1

SMILES	lowest phenotypically active concentration (A549-TUBA1B-RELA)	lowest phenotypically active concentration (HepG2-CANX-COX4)	lowest phenotypically active concentration (HepG2-GM130-SQSTM1)	lowest phenotypically active concentration (HepG2-TP53BP1-CLTA)	lowest phenotypically active concentration (HepG2-TUBA1B-RELA)	lowest phenotypically active concentration (WPMY1-ACTB-RAB5A)	lowest phenotypically active concentration (WPMY1-CANX-COX4)	lowest phenotypically active concentration (WPMY1-GM130-SQSTM1)	lowest phenotypically active concentration (WPMY1-TP53BP1-CLTA)	lowest phenotypically active concentration (WPMY1-TUBA1B-RELA)
Cc1cc2c(C(C)C)c(O)c(O)c(C=O)c2c(O)c1-c1c(C)cc2c(C(C)C)c(O)c(O)c(C=O)c2c1O [gossypol]	9 µM	9 µM	9 µM	9 µM	9 µM	9 µM	9 µM	9 µM	3 µM	9 µM
C[C@@H]1O[C@@H](O[C@H]2C[C@@H](O)[C@]3(CO)[C@H]4[C@H](O)C[C@]5(C)[C@@H](C6=CC(=O)OC6)CC[C@]5(O)[C@@H]4CC[C@]3(O)C2)[C@H](O)[C@H](O)[C@H]1O [Strophantine octahydrate]	1 µM	≤ 0.3 µM	≤ 0.3 µM	≤ 0.3 µM	≤ 0.3 µM	≤ 0.3 µM	≤ 0.3 µM	≤ 0.3 µM	≤ 0.3 µM	≤ 0.3 µM
CC[C@@H](C(=O)[C@@H](C)[C@@H](O)[C@H](C)[C@@H]1O[C@@H]([C@@H](CC)C(=O)O)CC[C@@H]1C)[C@H]1O[C@]2(C=C[C@@H](O)[C@]3(CC[C@@](C)([C@H]4CC[C@](O)(CC)[C@H](C)O4)O3)O2)[C@H](C)C[C@@H]1C [Salinomycin Sodium]	≤ 0.3 µM	1 µM	1 µM	1 µM	≤ 0.3 µM	≤ 0.3 µM	≤ 0.3 µM	≤ 0.3 µM	≤ 0.3 µM	≤ 0.3 µM
COc1cc([C@@H]2c3cc4c(cc3[C@H](O)[C@H]3COC(=O)[C@H]23)OCO4)cc(OC)c1OC [Podophyllotoxin]	≤ 0.3 µM	≤ 0.3 µM	≤ 0.3 µM	1 µM	≤ 0.3 µM	≤ 0.3 µM	≤ 0.3 µM	≤ 0.3 µM	≤ 0.3 µM	≤ 0.3 µM
C=C1[C@@H](C)[C@H]2[C@H](Cc3ccccc3)NC(=O)[C@]23OC(=O)C=C[C@H](O)CCC[C@@H](C)CC=C[C@H]3[C@@H]1O [Cytochalasin B]	1 µM	1 µM	1 µM	3 µM	3 µM	1 µM	1 µM	3 µM	3 µM	3 µM
C[C@H]1O[C@@H](O[C@H]2[C@@H](O)C[C@H](O[C@H]3[C@@H](O)C[C@H](O[C@H]4CC[C@@]5(C)[C@H](CC[C@@H]6[C@@H]5CC[C@]5(C)[C@@H](C7=CC(=O)OC7)[C@@H](O)C[C@]65O)C4)O[C@@H]3C)O[C@@H]2C)C[C@H](O)[C@@H]1O [Gitoxin]	≤ 0.3 µM	≤ 0.3 µM	1 µM	≤ 0.3 µM	≤ 0.3 µM	≤ 0.3 µM	≤ 0.3 µM	1 µM	≤ 0.3 µM	≤ 0.3 µM
COC[C@H]1OC(=O)c2coc3c2[C@@]1(C)C1=C(C3=O)[C@@H]2CCC(=O)[C@@]2(C)C[C@H]1OC(C)=O [wortmannin]	3 µM	–	–	–	–	–	–	–	–	–
Cc1sc2c(c1C)C(c1ccc(Cl)cc1)=N[C@@H](CC(=O)OC(C)(C)C)c1nnc(C)n1-2	≤ 0.3 µM	≤ 0.3 µM	≤ 0.3 µM	≤ 0.3 µM	≤ 0.3 µM	≤ 0.3 µM	≤ 0.3 µM	≤ 0.3 µM	≤ 0.3 µM	1 µM
CC(C)[C@@]1(NC(=O)[C@@H]2C[C@@H]3c4cccc5[nH]cc(c45)C[C@H]3N(C)C2)O[C@@]2(O)[C@@H]3CCCN3C(=O)[C@H](Cc3ccccc3)N2C1=O [Dihydroergocristine mesylate]	9 µM	9 µM	3 µM	9 µM	3 µM	9 µM	9 µM	9 µM	9 µM	9 µM
COc1ccc(CCN2CCC(Nc3nc4ccccc4n3Cc3ccc(F)cc3)CC2)cc1 [astemizole]	1 µM	3 µM	3 µM	3 µM	1 µM	3 µM	3 µM	3 µM	9 µM	3 µM
COc1cc2c(c(OC)c1OC)-c1ccc(OC)c(=O)cc1[C@@H](NC(C)=O)CC2 [colchicine]	9 µM	≤ 0.3 µM	≤ 0.3 µM	≤ 0.3 µM	≤ 0.3 µM	≤ 0.3 µM	≤ 0.3 µM	≤ 0.3 µM	≤ 0.3 µM	≤ 0.3 µM
C[C@]12CC[C@H]3[C@@H](CC[C@]4(O)C[C@@H](O)CC[C@]34C=O)[C@@]1(O)CC[C@@H]2C1=CC(=O)OC1 [Strophanthidin]	≤ 0.3 µM	1 µM	1 µM	≤ 0.3 µM	≤ 0.3 µM	≤ 0.3 µM	≤ 0.3 µM	≤ 0.3 µM	≤ 0.3 µM	≤ 0.3 µM
C=C1[C@@H](O)C2C=CC[C@H](C)C(=O)[C@](C)(O)C=C[C@@H](OC(C)=O)[C@]23C(=O)N[C@H](Cc2ccccc2)[C@@H]3[C@@H]1C (some centres not stated) [Cytochalasin D]	≤ 0.3 µM	≤ 0.3 µM	≤ 0.3 µM	≤ 0.3 µM	≤ 0.3 µM	≤ 0.3 µM	≤ 0.3 µM	≤ 0.3 µM	≤ 0.3 µM	≤ 0.3 µM
C[C@@]1(CO)[C@H](O)CC[C@@]2(C)[C@H]1CC[C@H]1C[C@@H]3C[C@@]12CC[C@]3(O)CO [Aphidicolin]	≤ 0.3 µM	≤ 0.3 µM	≤ 0.3 µM	≤ 0.3 µM	≤ 0.3 µM	≤ 0.3 µM	≤ 0.3 µM	≤ 0.3 µM	1 µM	≤ 0.3 µM
CC(C)(O)[C@H]1O[C@H]2CC[C@@]3(C)[C@@](O)(CC[C@H]4Cc5c([nH]c6ccccc56)[C@@]43C)C2=CC1=O [paxilline]	–	–	–	9 µM	–	–	–	9 µM	9 µM	–
O=C(NCCN1CCC2(CC1)C(=O)NCN2c1cccc(F)c1)c1ccc(F)c(F)c1 [ML 298 hydrochloride]	3 µM	–	9 µM	9 µM	9 µM	9 µM	9 µM	9 µM	–	9 µM
COC1=CC(C)=C[C@@H](C)[C@@H](O)[C@@H](C)CC(C)=CC=C[C@H](OC)[C@@H]([C@@H](C)[C@@H](O)[C@H](C)[C@@]2(O)C[C@@H](O)[C@H](C)[C@@H](C(C)C)O2)OC1=O [Bafilomycin A1]	≤ 0.3 µM	3 µM	3 µM	9 µM	3 µM	1 µM	3 µM	1 µM	3 µM	3 µM
CC(C)(C)c1cc(C=C(C#N)C#N)cc(C(C)(C)C)c1O [Malonoben]	1 µM	1 µM	1 µM	1 µM	1 µM	1 µM	1 µM	1 µM	1 µM	1 µM
CN1C[C@H](C(=O)N[C@]2(C)O[C@@]3(O)[C@@H]4CCCN4C(=O)[C@H](Cc4ccccc4)N3C2=O)C=C2c3cccc4[nH]cc(c34)C[C@H]21 [ergotamine]	3 µM	3 µM	3 µM	3 µM	9 µM	3 µM	3 µM	3 µM	3 µM	3 µM
Cc1sc2c(c1C)C(c1ccc(Cl)cc1)=N[C@@H](CC(N)=O)c1nnc(C)n1-2	≤ 0.3 µM	≤ 0.3 µM	≤ 0.3 µM	≤ 0.3 µM	≤ 0.3 µM	≤ 0.3 µM	≤ 0.3 µM	≤ 0.3 µM	≤ 0.3 µM	≤ 0.3 µM
CC(C)(N)Cc1ccccc1 [phentermine]	–	–	–	–	–	–	–	9 µM	–	–
C/C=C(/C)C(=O)O[C@H]1C(C)=C2[C@H]([C@@H]1OC(=O)CCCCCCC)[C@@](C)(OC(C)=O)C[C@H](OC(=O)CCC)[C@@]1(O)[C@H]2OC(=O)[C@@]1(C)O [Thapsigargin]	≤ 0.3 µM	≤ 0.3 µM	≤ 0.3 µM	≤ 0.3 µM	≤ 0.3 µM	≤ 0.3 µM	≤ 0.3 µM	≤ 0.3 µM	≤ 0.3 µM	≤ 0.3 µM
C[C@@]12C(=O)OC(=O)[C@]1(C)[C@H]1CC[C@@H]2O1 [Cantharidin]	–	9 µM	9 µM	9 µM	3 µM	3 µM	9 µM	3 µM	3 µM	3 µM
